Reference: ChEMBL document CHEMBL1961873, “Compounds: GSK PKIS; Assays: Nanosyn kinase panel” (2012)

Experiments:
[1] = molecular target: Sphingosine kinase 1 (Homo sapiens) (UniProt Q9NYA1); conditions: at 1 µM;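 note: mean SPHK1 inhibition value reported from the GSK PKIS kinase panel screen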
[2] = molecular target: T1, Sphingosine kinase 2 (Homo sapiens) (UniProt Q9NRA0); conditions: at 0.1 µM
T1 sequence (whole entry): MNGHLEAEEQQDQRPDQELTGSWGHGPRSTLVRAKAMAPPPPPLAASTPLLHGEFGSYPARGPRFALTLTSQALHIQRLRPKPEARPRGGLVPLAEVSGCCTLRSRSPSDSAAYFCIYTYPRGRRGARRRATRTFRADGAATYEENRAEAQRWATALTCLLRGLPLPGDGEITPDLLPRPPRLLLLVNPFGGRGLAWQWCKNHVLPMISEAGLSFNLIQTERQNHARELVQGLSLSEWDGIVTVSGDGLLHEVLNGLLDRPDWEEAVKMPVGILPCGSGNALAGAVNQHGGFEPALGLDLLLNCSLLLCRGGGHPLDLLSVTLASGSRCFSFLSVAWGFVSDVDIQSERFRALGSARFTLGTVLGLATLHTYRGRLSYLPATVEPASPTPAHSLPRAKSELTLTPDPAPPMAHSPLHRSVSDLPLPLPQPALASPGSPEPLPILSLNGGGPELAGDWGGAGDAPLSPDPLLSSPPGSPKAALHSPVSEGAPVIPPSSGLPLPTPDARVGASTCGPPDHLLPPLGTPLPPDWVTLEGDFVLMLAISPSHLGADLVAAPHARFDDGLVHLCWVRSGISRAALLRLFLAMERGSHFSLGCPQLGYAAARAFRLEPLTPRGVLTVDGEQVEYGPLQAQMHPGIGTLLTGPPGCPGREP

[3] = molecular target: T1, Sphingosine kinase 2 (Homo sapiens); conditions: at 1 µM
[4] = molecular target: Casein kinase II subunit alpha (Homo sapiens) (UniProt P68400); conditions: at 0.1 µM
Sequence of Casein kinase II subunit alpha (Homo sapiens) (P68400 whole entry, looked up): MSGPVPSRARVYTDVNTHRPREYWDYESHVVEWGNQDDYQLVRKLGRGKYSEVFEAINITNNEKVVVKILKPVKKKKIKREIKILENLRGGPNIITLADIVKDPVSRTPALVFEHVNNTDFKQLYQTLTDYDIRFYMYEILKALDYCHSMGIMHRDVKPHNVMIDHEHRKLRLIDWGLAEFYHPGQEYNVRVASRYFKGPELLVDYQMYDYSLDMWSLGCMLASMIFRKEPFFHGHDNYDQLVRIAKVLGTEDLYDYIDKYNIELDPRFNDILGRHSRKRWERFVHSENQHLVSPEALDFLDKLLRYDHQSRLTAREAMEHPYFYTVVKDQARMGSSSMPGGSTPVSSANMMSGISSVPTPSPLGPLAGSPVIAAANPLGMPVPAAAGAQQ

[5] = molecular target: Casein kinase II subunit alpha (Homo sapiens) (UniProt P68400); conditions: at 1 µM
[6] = molecular target: T2, Inhibitor of nuclear factor kappa-B kinase subunit alpha (Homo sapiens) (UniProt O15111); conditions: at 0.1 µM
T2 sequence (whole entry): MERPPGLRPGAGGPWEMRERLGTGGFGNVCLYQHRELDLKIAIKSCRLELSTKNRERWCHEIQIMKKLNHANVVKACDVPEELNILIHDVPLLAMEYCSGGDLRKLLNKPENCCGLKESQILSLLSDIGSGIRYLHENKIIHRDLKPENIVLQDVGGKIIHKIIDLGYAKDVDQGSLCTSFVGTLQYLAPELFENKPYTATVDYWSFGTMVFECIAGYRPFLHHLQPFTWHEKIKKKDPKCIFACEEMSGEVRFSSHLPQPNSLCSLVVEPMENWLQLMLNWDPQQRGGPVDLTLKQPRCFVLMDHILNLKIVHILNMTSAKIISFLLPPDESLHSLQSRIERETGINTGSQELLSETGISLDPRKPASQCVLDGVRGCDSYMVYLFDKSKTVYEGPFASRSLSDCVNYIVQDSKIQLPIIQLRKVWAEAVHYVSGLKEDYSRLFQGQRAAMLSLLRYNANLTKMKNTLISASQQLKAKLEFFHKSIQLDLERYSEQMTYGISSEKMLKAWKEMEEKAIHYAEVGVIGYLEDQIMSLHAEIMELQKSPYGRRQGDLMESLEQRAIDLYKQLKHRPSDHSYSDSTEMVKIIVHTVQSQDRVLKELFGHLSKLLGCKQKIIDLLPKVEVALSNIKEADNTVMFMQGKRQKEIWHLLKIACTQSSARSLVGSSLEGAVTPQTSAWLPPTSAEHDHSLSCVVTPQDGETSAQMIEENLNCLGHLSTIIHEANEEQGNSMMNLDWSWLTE

[7] = molecular target: T2, Inhibitor of nuclear factor kappa-B kinase subunit alpha (Homo sapiens); conditions: at 1 µM
[8] = molecular target: T3, Inhibitor of nuclear factor kappa-B kinase subunit beta (Homo sapiens) (UniProt O14920); conditions: at 0.1 µM
T3 sequence (whole entry): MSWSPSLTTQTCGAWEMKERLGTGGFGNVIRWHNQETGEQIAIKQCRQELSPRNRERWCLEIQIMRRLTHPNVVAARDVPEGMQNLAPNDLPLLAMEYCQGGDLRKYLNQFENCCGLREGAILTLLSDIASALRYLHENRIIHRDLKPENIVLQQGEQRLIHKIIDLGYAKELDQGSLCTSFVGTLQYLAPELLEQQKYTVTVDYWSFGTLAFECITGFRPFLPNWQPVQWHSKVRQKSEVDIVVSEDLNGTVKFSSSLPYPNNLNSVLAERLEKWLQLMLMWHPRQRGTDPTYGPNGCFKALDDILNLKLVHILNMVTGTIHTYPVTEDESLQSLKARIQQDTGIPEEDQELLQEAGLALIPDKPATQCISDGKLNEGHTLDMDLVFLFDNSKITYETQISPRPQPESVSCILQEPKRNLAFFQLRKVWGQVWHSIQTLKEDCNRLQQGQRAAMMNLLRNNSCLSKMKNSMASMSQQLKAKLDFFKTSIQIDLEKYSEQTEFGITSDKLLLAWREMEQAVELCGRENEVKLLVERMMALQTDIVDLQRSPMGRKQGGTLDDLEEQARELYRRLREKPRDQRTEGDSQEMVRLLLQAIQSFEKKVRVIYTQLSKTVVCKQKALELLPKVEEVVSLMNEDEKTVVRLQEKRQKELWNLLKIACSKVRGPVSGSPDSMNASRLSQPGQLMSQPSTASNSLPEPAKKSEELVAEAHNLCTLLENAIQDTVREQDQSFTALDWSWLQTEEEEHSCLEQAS

[9] = molecular target: T3, Inhibitor of nuclear factor kappa-B kinase subunit beta (Homo sapiens); conditions: at 1 µM
[10] = molecular target: T4, Inhibitor of nuclear factor kappa-B kinase subunit epsilon (Homo sapiens) (UniProt Q14164); conditions: at 0.1 µM
T4 sequence (whole entry): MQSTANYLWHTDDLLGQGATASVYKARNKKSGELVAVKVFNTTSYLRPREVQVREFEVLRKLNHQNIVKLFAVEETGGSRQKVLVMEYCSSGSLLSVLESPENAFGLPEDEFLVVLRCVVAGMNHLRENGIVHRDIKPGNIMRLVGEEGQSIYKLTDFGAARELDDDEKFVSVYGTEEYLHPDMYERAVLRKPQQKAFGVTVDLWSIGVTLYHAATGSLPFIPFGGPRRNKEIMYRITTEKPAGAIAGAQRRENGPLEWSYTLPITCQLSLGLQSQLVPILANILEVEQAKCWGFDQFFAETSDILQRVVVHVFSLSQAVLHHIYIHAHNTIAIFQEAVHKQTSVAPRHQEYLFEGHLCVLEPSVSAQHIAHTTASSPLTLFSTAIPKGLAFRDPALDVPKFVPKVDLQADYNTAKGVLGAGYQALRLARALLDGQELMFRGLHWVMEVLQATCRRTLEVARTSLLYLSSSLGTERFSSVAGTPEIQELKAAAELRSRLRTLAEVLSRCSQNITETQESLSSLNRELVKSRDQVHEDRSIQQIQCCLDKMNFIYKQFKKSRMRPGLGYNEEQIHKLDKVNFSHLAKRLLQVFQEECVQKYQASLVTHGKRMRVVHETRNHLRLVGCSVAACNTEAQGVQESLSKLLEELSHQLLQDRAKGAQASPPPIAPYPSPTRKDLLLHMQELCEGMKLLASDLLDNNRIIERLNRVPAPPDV

[11] = molecular target: T4, Inhibitor of nuclear factor kappa-B kinase subunit epsilon (Homo sapiens); conditions: at 1 µM
[12] = molecular target: T5, Serine/threonine-protein kinase Nek1 (Homo sapiens) (UniProt Q96PY6); conditions: at 0.1 µM
T5 sequence (whole entry): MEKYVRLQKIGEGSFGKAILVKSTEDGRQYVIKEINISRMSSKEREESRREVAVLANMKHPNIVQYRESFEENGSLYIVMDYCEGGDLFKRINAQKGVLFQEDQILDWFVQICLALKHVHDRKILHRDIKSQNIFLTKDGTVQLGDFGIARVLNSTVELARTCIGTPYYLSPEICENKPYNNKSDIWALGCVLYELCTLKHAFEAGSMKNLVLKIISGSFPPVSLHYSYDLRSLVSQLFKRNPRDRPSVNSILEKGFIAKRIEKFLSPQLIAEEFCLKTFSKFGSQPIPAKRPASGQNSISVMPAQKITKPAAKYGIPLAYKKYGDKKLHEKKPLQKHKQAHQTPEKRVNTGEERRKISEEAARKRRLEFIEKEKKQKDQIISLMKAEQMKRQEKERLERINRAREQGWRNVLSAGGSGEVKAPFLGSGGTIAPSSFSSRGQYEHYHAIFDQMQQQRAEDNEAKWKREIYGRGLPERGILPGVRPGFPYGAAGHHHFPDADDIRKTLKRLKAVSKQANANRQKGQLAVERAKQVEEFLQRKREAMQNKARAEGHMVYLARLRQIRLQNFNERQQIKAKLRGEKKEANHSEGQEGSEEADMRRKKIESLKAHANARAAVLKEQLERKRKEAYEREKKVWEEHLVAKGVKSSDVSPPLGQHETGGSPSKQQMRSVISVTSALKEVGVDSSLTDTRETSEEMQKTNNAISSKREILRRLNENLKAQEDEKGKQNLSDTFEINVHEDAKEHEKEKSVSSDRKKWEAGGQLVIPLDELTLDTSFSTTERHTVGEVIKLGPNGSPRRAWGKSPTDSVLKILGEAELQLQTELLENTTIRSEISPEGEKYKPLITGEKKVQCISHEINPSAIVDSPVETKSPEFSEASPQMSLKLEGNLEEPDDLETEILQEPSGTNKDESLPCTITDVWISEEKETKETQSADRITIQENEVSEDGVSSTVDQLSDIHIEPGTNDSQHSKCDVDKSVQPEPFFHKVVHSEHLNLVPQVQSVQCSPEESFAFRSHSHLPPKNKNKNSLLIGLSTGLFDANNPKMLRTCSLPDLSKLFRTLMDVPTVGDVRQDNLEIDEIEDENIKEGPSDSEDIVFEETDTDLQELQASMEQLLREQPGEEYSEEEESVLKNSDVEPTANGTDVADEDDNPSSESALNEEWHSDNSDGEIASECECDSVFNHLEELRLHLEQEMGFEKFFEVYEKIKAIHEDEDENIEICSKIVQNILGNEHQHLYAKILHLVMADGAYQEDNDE

[13] = molecular target: T5, Serine/threonine-protein kinase Nek1 (Homo sapiens); conditions: at 1 µM
[14] = molecular target: T6, Serine/threonine-protein kinase Nek2 (Homo sapiens) (UniProt P51955); conditions: at 0.1 µM
T6 sequence (whole entry): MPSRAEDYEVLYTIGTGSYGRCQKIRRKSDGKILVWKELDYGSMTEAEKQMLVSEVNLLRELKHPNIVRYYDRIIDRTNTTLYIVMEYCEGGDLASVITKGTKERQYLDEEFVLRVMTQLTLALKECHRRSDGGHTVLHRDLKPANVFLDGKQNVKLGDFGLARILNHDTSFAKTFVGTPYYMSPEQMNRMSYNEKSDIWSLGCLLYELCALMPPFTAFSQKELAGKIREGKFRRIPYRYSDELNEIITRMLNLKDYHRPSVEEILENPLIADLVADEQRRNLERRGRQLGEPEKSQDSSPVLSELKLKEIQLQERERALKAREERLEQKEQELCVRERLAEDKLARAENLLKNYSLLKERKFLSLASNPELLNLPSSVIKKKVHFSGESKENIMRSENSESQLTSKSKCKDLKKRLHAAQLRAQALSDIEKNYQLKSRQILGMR

[15] = molecular target: T6, Serine/threonine-protein kinase Nek2 (Homo sapiens); conditions: at 1 µM
[16] = molecular target: Serine/threonine-protein kinase Nek6 (Homo sapiens) (UniProt Q9HC98); conditions: at 0.1 µM
Sequence of Serine/threonine-protein kinase Nek6 (Homo sapiens) (Q9HC98 whole entry): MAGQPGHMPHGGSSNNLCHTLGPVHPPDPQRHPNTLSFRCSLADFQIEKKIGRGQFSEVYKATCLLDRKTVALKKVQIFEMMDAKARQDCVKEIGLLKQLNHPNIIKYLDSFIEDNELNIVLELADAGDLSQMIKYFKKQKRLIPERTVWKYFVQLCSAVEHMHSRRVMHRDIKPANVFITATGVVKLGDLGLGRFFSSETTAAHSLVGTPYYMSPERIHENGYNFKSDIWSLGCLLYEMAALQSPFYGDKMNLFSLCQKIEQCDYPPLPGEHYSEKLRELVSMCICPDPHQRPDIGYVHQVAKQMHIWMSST

[17] = molecular target: Serine/threonine-protein kinase Nek6 (Homo sapiens) (UniProt Q9HC98); conditions: at 1 µM
[18] = molecular target: Serine/threonine-protein kinase Nek7 (Homo sapiens) (UniProt Q8TDX7); conditions: at 0.1 µM
Sequence of Serine/threonine-protein kinase Nek7 (Homo sapiens) (Q8TDX7 whole entry, looked up): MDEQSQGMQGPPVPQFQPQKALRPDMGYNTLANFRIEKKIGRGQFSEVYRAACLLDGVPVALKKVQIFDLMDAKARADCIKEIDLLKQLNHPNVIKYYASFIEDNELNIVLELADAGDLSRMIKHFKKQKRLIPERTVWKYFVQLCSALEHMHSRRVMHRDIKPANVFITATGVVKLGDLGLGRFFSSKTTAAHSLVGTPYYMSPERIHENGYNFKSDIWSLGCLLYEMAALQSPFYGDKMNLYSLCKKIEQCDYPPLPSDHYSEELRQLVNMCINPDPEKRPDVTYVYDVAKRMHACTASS

[19] = molecular target: Serine/threonine-protein kinase Nek7 (Homo sapiens) (UniProt Q8TDX7); conditions: at 1 µM
[20] = molecular target: T7, Serine/threonine-protein kinase Nek9 (Homo sapiens) (UniProt Q8TD19); conditions: at 0.1 µM;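 note: reported value is the mean percent inhibition of NEK9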
T7 sequence (whole entry): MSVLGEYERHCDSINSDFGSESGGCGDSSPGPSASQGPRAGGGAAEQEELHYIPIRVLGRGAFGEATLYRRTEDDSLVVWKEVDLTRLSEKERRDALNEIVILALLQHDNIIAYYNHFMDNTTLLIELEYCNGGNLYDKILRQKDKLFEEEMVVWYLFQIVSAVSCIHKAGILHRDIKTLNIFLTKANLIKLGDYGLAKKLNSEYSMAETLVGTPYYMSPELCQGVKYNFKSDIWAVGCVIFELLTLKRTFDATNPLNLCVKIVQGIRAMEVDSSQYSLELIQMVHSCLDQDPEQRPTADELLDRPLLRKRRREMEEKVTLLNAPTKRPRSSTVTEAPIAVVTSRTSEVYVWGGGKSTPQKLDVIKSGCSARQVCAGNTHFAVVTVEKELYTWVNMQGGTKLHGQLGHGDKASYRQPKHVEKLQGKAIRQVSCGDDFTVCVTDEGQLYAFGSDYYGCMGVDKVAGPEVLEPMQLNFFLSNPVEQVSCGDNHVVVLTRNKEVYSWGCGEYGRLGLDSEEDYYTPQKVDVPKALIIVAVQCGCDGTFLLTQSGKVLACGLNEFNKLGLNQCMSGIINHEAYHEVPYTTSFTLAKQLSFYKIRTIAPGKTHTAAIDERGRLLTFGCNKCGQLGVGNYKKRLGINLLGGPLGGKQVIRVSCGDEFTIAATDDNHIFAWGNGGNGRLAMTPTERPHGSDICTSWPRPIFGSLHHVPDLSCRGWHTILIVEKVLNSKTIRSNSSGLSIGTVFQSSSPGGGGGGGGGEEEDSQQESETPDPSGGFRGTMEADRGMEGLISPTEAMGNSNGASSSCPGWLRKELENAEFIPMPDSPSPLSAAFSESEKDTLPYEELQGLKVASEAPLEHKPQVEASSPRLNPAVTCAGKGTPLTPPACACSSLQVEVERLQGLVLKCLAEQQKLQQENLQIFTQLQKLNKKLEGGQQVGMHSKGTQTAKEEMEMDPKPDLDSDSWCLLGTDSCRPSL

Sequence of Sphingosine kinase 1 (Homo sapiens) (Q9NYA1 whole entry): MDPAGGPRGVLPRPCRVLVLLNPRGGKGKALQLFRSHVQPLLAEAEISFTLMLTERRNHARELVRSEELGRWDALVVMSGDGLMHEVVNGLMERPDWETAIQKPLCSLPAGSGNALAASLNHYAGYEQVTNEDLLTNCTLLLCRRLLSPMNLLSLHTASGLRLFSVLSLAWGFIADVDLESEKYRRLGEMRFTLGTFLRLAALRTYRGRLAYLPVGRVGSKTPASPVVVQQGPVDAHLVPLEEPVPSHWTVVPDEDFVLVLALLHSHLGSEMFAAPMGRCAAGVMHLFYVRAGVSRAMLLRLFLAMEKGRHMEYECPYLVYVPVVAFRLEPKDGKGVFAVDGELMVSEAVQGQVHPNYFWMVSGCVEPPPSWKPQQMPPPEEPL

`CCCN1CCC(Oc2cc(Nc3nc(Nc4cccc(F)c4C(N)=O)c4cc[nH]c4n3)c(OC)cc2Cl)CC1` showed an inhibition [1] of 0.63%, an inhibition [2] of -0.36% and an inhibition [3] of 0.09%. It also gave an inhibition [4] of 0.96%, an inhibition [5] of 7.7% and an inhibition [6] of -0.06%. The inhibition [7] was -9.18%, the inhibition [8] was -1.77% and the inhibition [9] was -4.88%. It also gave an inhibition [10] of -2.26%, an inhibition [11] of -1.68% and an inhibition [12] of 0.59%. The inhibition [13] was 0.62%, the inhibition [14] was -0.38% and the inhibition [15] was 1.09%. The inhibition [16] was 0.14%, the inhibition [17] was -2.04% and the inhibition [18] was -8.48%. For the same molecule, the inhibition [19] was 1.7% and the inhibition [20] was -0.6%.
